± gives the standard deviation of the averaged measurements.
Key:
Assay in all cases: cell viability (% of vehicle); higher = less cytotoxic
HCI01 [1] = cells of a triple-negative basal-like breast cancer xenograft; conditions: 1 µM; 72 h
UCD52 [2] = cells of a triple-negative basal-like breast cancer xenograft; conditions: 1 µM; 72 h
WHIM2 [3] = cells of a triple-negative basal-like breast cancer xenograft; conditions: 1 µM; 72 h
WHIM30 [4] = cells of a triple-negative basal-like breast cancer xenograft; conditions: 1 µM; 72 h
HCI01 [5] = conditions: 10 µM; 72 h
HCI03 = cells of an ER-positive luminal breast cancer xenograft; conditions: 10 µM; 72 h
HCI09 = cells of a triple-negative luminal androgen receptor type breast cancer xenograft; conditions: 10 µM; 72 h
HCI11 = cells of an ER-positive luminal breast cancer xenograft; conditions: 10 µM; 72 h
HCI13 = cells of an ER-positive luminal breast cancer xenograft; conditions: 10 µM; 72 h
HCI16 = cells of a triple-negative basal-like breast cancer xenograft; conditions: 10 µM; 72 h
UCD52 [6] = conditions: 10 µM; 72 h
WHIM2 [7] = conditions: 10 µM; 72 h
WHIM30 [8] = conditions: 10 µM; 72 h

Structure (SMILES) | cell viability (HCI01 [1]) | cell viability (UCD52 [2]) | cell viability (WHIM2 [3]) | cell viability (WHIM30 [4]) | cell viability (HCI01 [5]) | cell viability (HCI03) | cell viability (HCI09) | cell viability (HCI11) | cell viability (HCI13) | cell viability (HCI16) | cell viability (UCD52 [6]) | cell viability (WHIM2 [7]) | cell viability (WHIM30 [8])
C=CC(=O)N1CCC(Oc2cc3c(Nc4ccc(Cl)c(Cl)c4F)ncnc3cc2OC)CC1 [Poziotinib] | 62.3 | 36.5 | 32.9 | 50.7 | 39.4 ± 14 | 48.7 | 47.1 ± 2.5 | 48 | 34.2 ± 4.1 | 66.1 | 44.2 ± 4.5 | 50.5 ± 5.6 | 35.8 ± 10
Cl.Fc1ccc(C2CCNCC2COc2ccc3c(c2)OCO3)cc1 (stereo not given) [Paroxetine HCl] | 91.6 | 79.7 | 100 | 87.4 | 63.7 ± 19 | 128 | 90.3 ± 17 | 74.8 | 120 ± 6.4 | 77.4 | 38.6 ± 4.8 | 43 ± 7.7 | 80.71 ± 0.29
N.N.O=C([O-])C1(C(=O)[O-])CCC1.[Pt+2] [Carboplatin] | 87.9 | 80.1 | 99.9 | 77 | 82.1 ± 6.4 | 82.7 | 91.7 ± 4 | 86.4 | 86.87 ± 0.21 | 51 | 39.6 ± 6.8 | 84.8 ± 13 | 89 ± 5.5
O=C(O)c1cc(O)c(O)c(O)c1 [Gallic acid] | 96.4 | 97.1 | 82.1 | 102 | 77.5 ± 0.96 | 107 | 90.8 ± 9.4 | 54.3 | 105 ± 7.6 | 126 | 91.2 ± 8.8 | 58 ± 13 | 84.5 ± 8.9
COc1cc(Nc2ncc(F)c(Nc3ccc4c(n3)N(COP(=O)(O)O)C(=O)C(C)(C)O4)n2)cc(OC)c1OC [Fostamatinib (R788)] | 116 | 92.3 | 79 | 112 | 88.3 ± 8.6 | 102 | 87.2 ± 7 | 61 | 74.5 ± 1 | 65 | 55.7 ± 3.7 | 58.1 ± 4.2 | 86.6 ± 6.6
CN(C)c1ccc(O)c2c1CC1CC3C(N(C)C)C(=O)C(C(N)=O)=C(O)C3(O)C(=O)C1=C2O.Cl (stereo not given) [Minocycline HCl] | 103 | 100 | 91.2 | 102 | 68.2 ± 8.5 | 59.2 | 55.8 ± 58 | 52.6 | 78.7 ± 12 | 96.5 | 70.7 ± 4.3 | 82.8 ± 14 | 81.8 ± 11
COc1cc(C(=O)O)ccc1NC(=O)C1NC(CC(C)(C)C)C(C#N)(c2ccc(Cl)cc2F)C1c1cccc(Cl)c1F (stereo not given) | 95.1 | 89.1 | 99.1 | 91.3 | 63.9 ± 30 | 143 | 37.1 ± 9.3 | 118 | 60.9 ± 7.6 | 97.1 | 101 ± 6.1 | 44.9 ± 8.6 | 102 ± 14
COCCn1c2c([n+](Cc3cnccn3)c1C)C(=O)c1ccccc1C2=O.[Br-] | 29.6 | 21.3 | 21.1 | 27 | 85.5 ± 29 | 48.3 | 28.3 ± 3.6 | 60.2 | 68.9 ± 8.8 | 82.5 | 53.9 ± 8.2 | 55.5 ± 2.3 | 62.3 ± 5.1
CC(C)(C)NC(=O)C1CC2CCCCC2CN1CC(O)C(Cc1ccccc1)NC(=O)C(CC(N)=O)NC(=O)c1ccc2ccccc2n1.CS(=O)(=O)O (stereo not given) [Saquinavir mesylate] | 96.9 | 89.5 | 105 | 99.4 | 101 ± 20 | 104 | 57.7 ± 51 | 95.3 | 38.63 ± 0.17 | 63.8 | 50.4 ± 0.71 | 36.3 ± 2.6 | 103 ± 3.5
CCOC(=O)C1=C(COCCN)NC(C)=C(C(=O)OC)C1c1ccccc1Cl (stereo not given) [Amlodipine] | 103 | 93.7 | 101 | 90.2 | 70.6 ± 31 | 86.4 | 50.5 ± 42 | 100 | 32.2 ± 4.1 | 69.9 | 27.6 ± 4 | 31.9 ± 10 | 73.4 ± 12
CN1CCCC1CCOC(C)(c1ccccc1)c1ccc(Cl)cc1.O=C(O)C=CC(=O)O (stereo not given) [Clemastine Fumarate] | 98.5 | 85.8 | 103 | 78.8 | 95.7 ± 30 | 79.3 | 52.8 ± 36 | 69.2 | 136 ± 24 | 74.4 | 36.5 ± 3.4 | 37.8 ± 3 | 104 ± 10
Cn1cnc2c(F)c(Nc3ccc(Br)cc3F)c(C(=O)NOCCO)cc21 | 71.6 | 59.9 | 80.7 | 69.9 | 84.1 ± 12 | 90.7 | 65.6 ± 13 | 76.4 | 70.9 ± 7.1 | 79.6 | 59.8 ± 8.5 | 55.2 ± 20 | 106 ± 14
C=C(c1ccc(C(=O)O)cc1)c1cc2c(cc1C)C(C)(C)CCC2(C)C [Bexarotene] | 106 | 107 | 91.9 | 142 | 60.2 ± 32 | 85.9 | 98.5 ± 3.8 | 100 | 54.3 ± 2.4 | 84.7 | 98 ± 14 | 44.8 ± 14 | 93.8 ± 4.4
CCCCCCCCCCCC1=C(O)C(=O)C=C(O)C1=O [Embelin] | 92.8 | 86.8 | 93.5 | 85.6 | 75.6 ± 18 | 97.1 | 22.8 ± 1.3 | 54.1 | 86.3 ± 2.1 | 92.7 | 72.3 ± 5.4 | 77.1 ± 2.9 | 70.1 ± 13
C=C1C(=CC=C2CCCC3(C)C2CCC3C(C)CCCC(C)(C)O)CC(O)CC1O (stereo not given) [Calcitriol] | 70.8 | 50.1 | 46.8 | 92.9 | 27.6 ± 12 | 119 | 27 ± 5.2 | 73.4 | 66.4 ± 6.8 | 107 | 55.7 ± 0.62 | 39.3 ± 9.2 | 137 ± 14
CC(C)C[C@H](NC(=O)[C@H](Cc1ccccc1)NC(=O)c1cnccn1)B(O)O [Bortezomib] | 32.8 | 21.6 | 24.9 | 24 |  |  |  |  |  |  |  |  | 
CC(NCCCc1cccc(C(F)(F)F)c1)c1cccc2ccccc12 (stereo not given) [Cinacalcet] | 102 | 78.1 | 91.9 | 83.9 | 33.2 ± 2.7 | 34.2 | 17.1 ± 4.2 | 122 | 43.4 ± 3 | 33.5 | 17.3 ± 0.67 | 34.7 ± 8.7 | 35.8 ± 1.6
CN(C)CC=CC(=O)Nc1cc2c(Nc3ccc(F)c(Cl)c3)ncnc2cc1OC1CCOC1.O=C(O)C=CC(=O)O.O=C(O)C=CC(=O)O (stereo not given) [Afatinib dimaleate] | 85.2 | 32.7 | 57.8 | 56 | 35.3 ± 3 | 53.8 | 35.2 ± 4.2 | 32.5 | 32.4 ± 2.1 | 30.7 | 40.1 ± 7.4 | 41.1 ± 4.1 | 54.6 ± 7
C#Cc1cccc(Nc2ncnc3cc(OCCOC)c(OCCOC)cc23)c1.Cl [Erlotinib Hydrochloride] | 63.1 | 68.3 | 50.1 | 80.5 | 75.1 ± 35 | 50 | 59 ± 12 | 104 | 69.8 ± 5.8 | 100 | 52.4 ± 1.8 | 48 ± 8.3 | 84.5 ± 5.2
COc1ccc(CN2CCN(C(c3ccc(F)cc3)c3ccc(F)cc3)CC2)c(OC)c1OC.Cl.Cl [Lomerizine HCl] | 85.2 | 90.8 | 99.6 | 92.2 | 85.8 ± 25 | 73.6 | 58.8 ± 20 | 78.5 | 32.61 ± 0.085 | 87.8 | 51.5 ± 0.83 | 48.1 ± 14 | 80 ± 1
Cc1ccc(-n2[nH]c(C)c(NN=C3C=CC=C(c4cccc(C(=O)O)c4)C3=O)c2=O)cc1C [Eltrombopag] | 85.8 | 94.6 | 101 | 96.2 | 28.3 ± 15 | 94.9 | 20.5 ± 4.7 | 60.9 | 54.9 ± 3 | 125 | 57 ± 2.9 | 37.8 ± 14 | 
Nc1ccn(C2OC(CO)C(O)C2O)c(=O)n1 (stereo not given) [Cytarabine] | 75 | 106 | 87.1 | 80.9 | 65 ± 1.2 | 101 | 94.2 ± 1.1 | 136 | 76.4 ± 11 | 83.3 | 91.4 ± 17 | 58.4 ± 8.6 | 86.07 ± 0.15
CC1=CC(=O)c2ccccc2C1=O [Menadione] | 98.6 | 94.2 | 105 | 98.2 | 61.6 ± 55 | 51.9 | 31.3 ± 7.9 | 30.5 | 57.3 ± 4.9 | 57.6 | 30.5 ± 2.1 | 44.1 ± 10 | 138 ± 14
COc1cc(C(=O)NS(=O)(=O)c2ccccc2C)ccc1Cc1cn(C)c2ccc(NC(=O)OC3CCCC3)cc12 [Zafirlukast] | 93.6 | 95.3 | 111 | 97.2 | 24.1 ± 0.82 | 87.8 | 22.3 ± 1.4 | 86.4 | 111 ± 2.8 | 106 | 78.7 ± 6.7 | 42.6 ± 1.2 | 116 ± 8.7
O=C(NC1CCN(CCCCC2(C(=O)NCC(F)(F)F)c3ccccc3-c3ccccc32)CC1)c1ccccc1-c1ccc(C(F)(F)F)cc1 [Lomitapide] | 92.2 | 56.3 | 62.7 | 63.8 | 34.8 ± 7.4 | 49.3 | 26.5 ± 2.4 | 43.7 | 33.8 ± 3.2 | 47.3 | 33 ± 3 | 41 ± 4.1 | 109 ± 5.5
CCc1oc2ccccc2c1C(=O)c1cc(Br)c(O)c(Br)c1 [Benzbromarone] | 88.4 | 92.9 | 102 | 88.3 | 65.9 ± 49 | 103 | 33.8 ± 25 | 98 | 128 ± 29 | 97 | 76 ± 7.4 | 40.1 ± 12 | 95.1 ± 20
CCOc1cc2ncc(C#N)c(Nc3ccc(OCc4ccccn4)c(Cl)c3)c2cc1NC(=O)C=CCN(C)C [Neratinib (HKI-272)] | 78.4 | 43.9 | 36.4 | 68.9 | 30.1 ± 7.1 | 38.1 | 27.8 ± 11 | 21.3 | 37.6 ± 1.3 | 38.7 | 23.2 ± 2.3 | 49.8 ± 12 | 96.1 ± 1.7
CC[C@@H]1/C=C(\C)C[C@H](C)C[C@H](OC)[C@H]2O[C@@](O)(C(=O)C(=O)N3CCCC[C@H]3C(=O)O[C@H](/C(C)=C/[C@@H]3CC[C@H](Cl)[C@H](OC)C3)[C@H](C)[C@@H](O)CC1=O)[C@H](C)C[C@@H]2OC [Pimecrolimus] | 102 | 89 | 82.4 | 86 | 71.4 ± 29 | 65.3 | 29.4 ± 5.2 | 76.9 | 56.5 ± 5.4 | 71.1 | 43.9 ± 8 | 62.5 ± 15 | 87.7 ± 14
CC1(C)Cc2c(-c3ccccc3)c(-c3ccc(Cl)cc3)c(CC(=O)O)n2C1 [Licofelone] | 125 | 103 | 90.3 | 97.1 | 46.1 ± 16 | 99.4 | 31.5 ± 2.2 | 90.2 | 84.6 ± 0.91 | 89.5 | 86.3 ± 4 | 47.3 ± 7 | 88.4 ± 11
Cc1c(C(=O)NN2CCCCC2)nn(-c2ccc(Cl)cc2Cl)c1-c1ccc(Cl)cc1 [Rimonabant] | 87.4 | 91.1 | 100 | 82.6 | 72.2 ± 38 | 114 | 22.2 ± 6.1 | 87.3 | 74.2 ± 19 | 96.7 | 62.3 ± 10 | 35.9 ± 10 | 68.4 ± 15

— the supplement of paper PMC6992640
